# From PubChem BioAssay AID493131 (Broad Institute, 2011)
# Among all 340,000 compounds or so, about 3,300 (0.97%) were called active. For the sample, actives were picked, then their nearest neighbours and some compounds at random. Values without a mark were called inactive.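 How the source made its calls: active means mean activation above about 17%, with every replicate also reaching it (limit read from the data, passing the limit was not always enough); inconclusive means only one of the two conditions met; inactive means the rest.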
# Molecular target: Protein FosB (Mus musculus) (UniProt P13346)
# Sequence (P13346 whole entry, looked up): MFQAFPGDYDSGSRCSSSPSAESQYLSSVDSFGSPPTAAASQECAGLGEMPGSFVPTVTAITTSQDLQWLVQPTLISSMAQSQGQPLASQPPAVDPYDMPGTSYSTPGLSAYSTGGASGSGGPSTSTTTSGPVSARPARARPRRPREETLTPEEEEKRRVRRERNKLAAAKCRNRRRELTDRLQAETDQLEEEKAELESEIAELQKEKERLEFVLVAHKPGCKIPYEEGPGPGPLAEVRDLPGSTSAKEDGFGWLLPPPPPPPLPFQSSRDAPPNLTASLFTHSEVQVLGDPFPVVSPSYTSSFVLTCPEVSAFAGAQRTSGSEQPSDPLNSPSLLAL
# Test: enhancers of mouse delta FosB DNA binding – biochemical, fluorescence polarization, TAMRA-CDK5 oligo, single point, primary screen (AID 493131);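 further: fluorescence polarization rise as delta FosB binds a TAMRA Cdk5 AP-1 oligo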
# Settings: purified delta FosB, at 25 µM, hits give high values, percent of positive-control signal above neutral wells
row,SMILES,activation
1,O=C1c2cccc3cccc(c23)C(=O)N1c1cccc(O)c1,27.4% (active)
2,C=CCn1c(=O)n(C)c2c(=O)n(C)c(=O)n(C)c21,-1.42%
3,Cc1cc(Nc2cc(N3CCN(C)CC3)nc(Sc3ccc(NC(=O)C4CC4)cc3)n2)n[nH]1,3.28%
4,COC(=O)c1cc(OC)c(OC)cc1NC(=O)CSc1ccc(C)cc1,-0.589%
5,CCN(CC)CCNC(=O)c1sc2ncn(CC(=O)Nc3ccc(C)c(Cl)c3)c(=O)c2c1C,-141%
6,COc1ccc(S(=O)(=O)N2CCN(C(C)C(=O)Nc3ccc(C(C)C)cc3)CC2)cc1 (stereo not drawn),-3.44%
7,COc1ccc(C(=O)Nc2c(N)nc(SCC(=O)N3CCC(C)CC3)[nH]c2=O)cc1OC,-3.09%
8,Cc1cccc(Nc2nnc(SCC(=O)c3c(N)n(C4CC4)c(=O)[nH]c3=O)s2)c1C,-2.18%
9,O=C1/C(=C/c2coc3ccc(O)cc3c2=O)SC(=S)N1c1ccccc1,45.3% (active)
10,COc1cccc(NC(=O)Cn2c3ccc(F)cc3c3nc4n(c(=O)c32)CCS4)c1,20.4% (active)
11,CSCCC(NC(=O)COc1ccccc1)C(=O)N(C)CC(=O)Nc1ccc(C)cc1 (stereo not drawn),-10.6%
12,O=C(CCc1nnc(CCCCc2ccccc2)o1)NC(c1cccnc1)C(F)(F)F (stereo not drawn),-5.13%
13,CC(C)n1cnc2c(NCc3ccccc3)cc(OCC3CCN(C)CC3)cc21,91.8% (active)
14,CCCc1nnc(SCC(=O)Nc2ccc(C(=O)OCC)cc2)o1,-7.89%
15,Cc1sc2ncnc(N3CCC(C(=O)NNC(=O)c4ccc(F)cc4)CC3)c2c1C,-4.25%
16,COc1ccc(Br)cc1C(=O)Nc1cccc(C)c1C,6.11%
17,O=C(Nc1nnc(C2COc3ccccc3O2)o1)c1ccc(F)cc1 (stereo not drawn),1.05%
18,COc1ccc(OCCCC(=O)Nc2nnc(C3CCCO3)s2)cc1 (stereo not drawn),-9.89%
19,COc1ccc2c(c1)c1nc3n(c(=O)c1n2CC(=O)Nc1ccccc1)CCS3,2.33%
20,Nc1nc(COC(=O)CCC(=O)c2ccc(Cl)cc2)nc(Nc2ccccc2)n1,21.6% (active)
21,CCCCn1c(N)c(N(CCC(C)C)C(=O)COC(=O)c2cccnc2OCC)c(=O)[nH]c1=O,1.39%
22,O=C(NCCOc1ccccc1F)Nc1ccc(Br)cc1,-2.98%
23,O=C(Nc1ccccc1)Nc1nnc(COc2ccccc2F)s1,28.4% (active)
24,Cc1cc(SCC(=O)NCCN2C(=O)CSC2=O)nc2ccccc12,5.19%
25,O=C(Cc1ccc(Br)cc1)NCCN1CCOCC1,7.04%
26,CCOc1cc(CO)ccc1OCC(=O)N1CCCCC1,-0.227%
27,COc1ccc(C)cc1NC(=O)CCCN1C(=O)NC(C)(C)C1=O,1.82%
28,Cc1cccc(C)c1NC(=S)N(Cc1cccnc1)Cc1ccccc1Cl,2.24%
